Results as given in ChEMBL document CHEMBL3433997, “St. Jude Leishmania screening dataset” (2016).

Tests used:
Type in all cases: functional
[1] = biological target: Solute carrier family 2, facilitated glucose transporter member 1 (Homo sapiens) (UniProt P11166); assay: ST_JUDE_LEISH: Cytotoxicity at 2uM final concentration against transgenic Leishmania Mexicana promastigotes LmGLUT1 that are glucose transport deficient and complemented with the human glucose transporter GLUT1. Activity is measured by DNA content using SYBR green in vitro
[2] = biological target: Hexose transporter 1 (Plasmodium falciparum) (UniProt O97467); assay: ST_JUDE_LEISH: Cytotoxicity at 2uM final concentration against transgenic Leishmania Mexicana promastigotes LmPfHT that are glucose transport deficient and complemented with the Plasmodium falciparum hexose transporter. Activity is measured by DNA content using SYBR green in vitro
[3] = biological target: Glucose transporter (Leishmania mexicana) (UniProt O61059); assay: ST_JUDE_LEISH: Cytotoxicity at 2uM final concentration against transgenic Leishmania Mexicana promastigotes LmGT2 that are glucose transport deficient and complemented with the L. Mexicana glucose transporter 2. Activity is measured by DNA content using SYBR green in vitro

Chain of Solute carrier family 2, facilitated glucose transporter member 1 (Homo sapiens) (P11166 whole entry): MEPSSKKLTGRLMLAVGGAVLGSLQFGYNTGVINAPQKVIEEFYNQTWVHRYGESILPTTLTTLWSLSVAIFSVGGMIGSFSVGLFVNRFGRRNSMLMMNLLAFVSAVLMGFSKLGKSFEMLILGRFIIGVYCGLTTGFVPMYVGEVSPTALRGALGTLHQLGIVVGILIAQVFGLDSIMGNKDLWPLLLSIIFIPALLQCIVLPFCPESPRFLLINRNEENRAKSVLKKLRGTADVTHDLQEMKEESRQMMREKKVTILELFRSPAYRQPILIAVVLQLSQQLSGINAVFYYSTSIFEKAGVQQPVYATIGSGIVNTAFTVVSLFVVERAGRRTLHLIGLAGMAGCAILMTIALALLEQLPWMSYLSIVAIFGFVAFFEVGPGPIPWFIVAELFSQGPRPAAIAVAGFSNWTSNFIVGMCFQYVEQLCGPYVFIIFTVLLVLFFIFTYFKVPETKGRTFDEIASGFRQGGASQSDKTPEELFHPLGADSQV

Nc1cccc(CNCc2cccc(-c3csc(-c4nc5ccccc5[nH]4)c3)c2)c1
inhibition [1]: 2.32%
inhibition [2]: 2.29%
inhibition [3]: 1.68%

Cn1cncc1C(=O)Nc1cccc(-c2cccc(-c3nc4ccccc4[nH]3)c2)c1
inhibition [1]: 4.71%
inhibition [2]: 4.74%
inhibition [3]: 5.38%

CC(CNC(=O)c1cc2c(Cl)cc(Cl)cc2[nH]1)CNc1cc(=O)c2ccccc2[nH]1 (stereo unspecified)
inhibition [1]: -0.17%
inhibition [2]: 1.37%
inhibition [3]: 2.08%

O=C(Nc1ccc(Cl)c(Cl)c1)Nc1ccccc1N1CCNCC1
inhibition [1]: 0.02%
inhibition [2]: 0.2%
inhibition [3]: 1.04%

CN(C)CCCNCc1ccc(-c2ccc(CNCCc3ccccc3)cc2)cc1
inhibition [1]: -0.43%
inhibition [2]: 0.15%
inhibition [3]: -0.49%

NC(=O)c1sc(-n2cnc3ccc(OCC4CCNCC4)cc32)cc1OCc1ccccc1C(F)(F)F
inhibition [1]: 0.4%
inhibition [2]: -0.16%
inhibition [3]: 0.31%

Cc1ccc(CCC(C)NCC(O)c2cccc(C(F)(F)F)c2)cc1 (stereo unspecified)
inhibition [1]: -0.37%
inhibition [2]: 0.53%
inhibition [3]: 0.17%

CN(C)c1ccc(-c2csc(C(=O)NCC3CCN(Cc4cccc(C(F)(F)F)c4)C3)c2)cc1 (stereo unspecified)
inhibition [1]: 7.22%
inhibition [2]: 6.1%
inhibition [3]: 9.26%

CCC(C)CNC(=O)CN1CN(c2ccccc2)C2(CCN(C(=O)c3ccc(Br)cc3)CC2)C1=O (stereo unspecified)
inhibition [1]: 0.35%
inhibition [2]: -0.13%
inhibition [3]: 0.82%

Cc1ccc2nc3c(cc(C(=O)NCc4ccccc4)c(=N)n3CCCn3ccnc3)c(=O)n2c1
inhibition [1]: 10.5%
inhibition [2]: 12.5%
inhibition [3]: 12.2%

NC(=O)c1cccc(CNC(=O)NC[C@H]2CN(Cc3ccc(Cl)c(Cl)c3)CCO2)c1
inhibition [1]: 7.5%
inhibition [2]: 6.84%
inhibition [3]: 6.5%

Cc1ccc(F)cc1S(=O)(=O)NCC(C)c1ccc(NC(=O)Nc2cccc(F)c2)cc1 (stereo unspecified)
inhibition [1]: 0.16%
inhibition [2]: 1.6%
inhibition [3]: -0.29%

Cc1cc(N[C@@H](Cc2ccccc2)C(=O)NCCOc2ccccc2)nc(NCCc2ccccc2)n1
inhibition [1]: 6.59%
inhibition [2]: 5.86%
inhibition [3]: 3.92%

Cc1cc(CN2CCCN(c3ccc4c(c3)CCN(Cc3ccc(-c5ncc[nH]5)cc3)CC4)CC2)n(C)n1
inhibition [1]: -0.3%
inhibition [2]: -1.47%
inhibition [3]: -3.2%

COCCN1CCN(Cc2cccc(-c3ccc(-c4nc5ccccc5[nH]4)cc3)c2)CC1
inhibition [1]: 0.45%
inhibition [2]: -3.13%
inhibition [3]: -1.36%

CCN(CC)CCN(Cc1ccc(-c2ccc(C(F)(F)F)cc2)cc1)C(=O)Cn1c(CCc2cccc(F)c2F)nc(=O)c2sccc21
inhibition [1]: 0.1%
inhibition [2]: 1.36%
inhibition [3]: -0.22%

COc1ccc(C=NN=c2cc(C)[nH]c3ccccc23)cc1OC
inhibition [1]: 7.8%
inhibition [2]: 9.53%
inhibition [3]: 2.8%

CCN(CC)CCCC(C)Nc1c2ccc(Cl)cc2nc2ccc(OC)cc12 (stereo unspecified)
inhibition [1]: 5.81%
inhibition [2]: 1.67%
inhibition [3]: 3.71%

CC(=O)Nc1ccc2[nH]cc(C3CCN(CC4CCC(NC(=O)/C=C/c5ccccc5Cl)CC4)CC3)c2n1 (stereo unspecified)
inhibition [1]: 6.86%
inhibition [2]: 5.52%
inhibition [3]: 6.59%

N#Cc1ccc2[nH]cc(-c3cn4cc(SC5CCCC5)ccc4n3)c2c1
inhibition [1]: 0.43%
inhibition [2]: 1.11%
inhibition [3]: 1.09%

CN(C)c1ccc(C=C2SC(=N)N(c3nccs3)C2=O)cc1
inhibition [1]: 3.25%
inhibition [2]: 5.28%
inhibition [3]: 4.86%

Cc1cccc(NC(c2cccs2)c2c(NC(=O)c3ccccc3)sc(C)c2C)n1 (stereo unspecified)
inhibition [1]: 6.21%
inhibition [2]: 3.93%
inhibition [3]: 2.13%

N=C1N=C(N)NC2(CCCCC2)N1OCC1CCCCC1
inhibition [1]: -0.96%
inhibition [2]: -0.44%
inhibition [3]: -1.26%

O=C(C=Cc1ccc(Cl)c(Cl)c1)NCCCCCN1CCC(CCNS(=O)(=O)c2ccc(Br)cc2)CC1
inhibition [1]: 2.45%
inhibition [2]: 1.43%
inhibition [3]: 2.53%

CC(=O)Nc1ncc(C(=O)Nc2cccc(-c3ccc(-c4nc5cc(C(F)(F)F)ccc5[nH]4)cc3)c2)s1
inhibition [1]: 2.37%
inhibition [2]: 0.89%
inhibition [3]: -0.63%

CN(C(=O)Cc1ccc(Cl)cc1)C1CCN(CCCCCNC(=O)/C=C/c2ccc(Cl)c(Cl)c2)CC1
inhibition [1]: 2.86%
inhibition [2]: 2.1%
inhibition [3]: 1.99%

CC(C)(NCc1ncc[nH]1)c1nc(-c2ccc(Cl)c(O)c2)c(-c2ccncc2)[nH]1
inhibition [1]: 2.76%
inhibition [2]: 3.34%
inhibition [3]: 3.01%

CCN1CCN(c2cc(C)c3cc(NC(=O)c4cncc(Br)c4)ccc3n2)CC1
inhibition [1]: -0.07%
inhibition [2]: -1.3%
inhibition [3]: -2.43%

COc1ccc(-c2ccc(CNCc3ccc(F)cc3)cc2)cc1S(=O)(=O)NCCN1CCCC1
inhibition [1]: 0.67%
inhibition [2]: 1.06%
inhibition [3]: 3.23%

CCc1cn2c3c(cc(C(=O)N[C@@H](Cc4ccccc4)[C@H](O)CNCc4ccccc4)cc13)N(C)S(=O)(=O)CC2
inhibition [1]: -0.83%
inhibition [2]: -0.74%
inhibition [3]: 0.13%

CCn1c(C(C)C)cc2c3c(N)nc(N)nc3ccc21
inhibition [1]: 50.6%
inhibition [2]: 61.1%
inhibition [3]: 42%

O=C(Nc1ccccc1)OCCOc1ccc(CC2SC(=O)NC2=O)cc1 (stereo unspecified)
inhibition [1]: 2.13%
inhibition [2]: 3.76%
inhibition [3]: 2.23%

CN1CCC(Oc2ccc(CN3CC[C@H](NC(=O)c4ccc(Cl)c(Cl)c4)C3)c3ccccc23)C1 (stereo partly specified)
inhibition [1]: 2.7%
inhibition [2]: 4.41%
inhibition [3]: 3.37%

Nc1ncc(-c2ccc(Br)cc2)c(N)n1
inhibition [1]: 1.2%
inhibition [2]: -0.78%
inhibition [3]: -0.3%

N#Cc1cc(C(=O)Nc2ccccc2)c(N)nc1SCC(=O)Nc1ccc(Br)cc1
inhibition [1]: 8.21%
inhibition [2]: 5.88%
inhibition [3]: 4.96%

Cc1[nH]c(C)c(-c2ccc(CCc3cccc(C(F)(F)F)c3)nc2)c(=O)c1Cl
inhibition [1]: 2.83%
inhibition [2]: 2.18%
inhibition [3]: 0.88%

COc1ccc(-c2ccccc2CNc2nc(NCCc3ccc(O)cc3)nc(N3CCNCC3)n2)cc1
inhibition [1]: -2.91%
inhibition [2]: -0.55%
inhibition [3]: 0.12%

Cc1ccc2c(=NN=Cc3cccc(Cl)c3)cc(C)[nH]c2c1
inhibition [1]: 0.92%
inhibition [2]: 0.93%
inhibition [3]: 1.04%

O=C(Nc1ccc(-c2ccc(-c3nc4ccccc4[nH]3)s2)cc1)c1ccncc1
inhibition [1]: 12.7%
inhibition [2]: 8.04%
inhibition [3]: 5.66%

Cc1sc(CNCCCNc2cc(=O)c3ccccc3[nH]2)cc1Br
inhibition [1]: 0.99%
inhibition [2]: 0.97%
inhibition [3]: 0.93%

Fc1ccc2[nH]c(-c3cccc(-c4ccc(CN5CCCCC5)cc4)c3)nc2c1
inhibition [1]: 4.18%
inhibition [2]: 3.6%
inhibition [3]: 2.43%

O=C(Nc1ccc(OC2CCN(Cc3ccsc3)CC2)c(Cl)c1)c1ccc(F)cc1
inhibition [1]: 4.89%
inhibition [2]: 2.78%
inhibition [3]: 2.62%

CCN(CC)CCN(Cc1ccc(-c2ccc(Cl)cc2)cc1)C(=O)Cn1cc(CN(C)C)c(=O)nc1SCc1ccc(F)cc1
inhibition [1]: 0.45%
inhibition [2]: 0.54%
inhibition [3]: 1.16%

CCN1CCN(c2cc(C)c3cc(NC(=O)c4ccc(N(CC)CC)cc4)ccc3n2)CC1
inhibition [1]: -0.29%
inhibition [2]: 2.18%
inhibition [3]: -3.38%

Cc1cccc(CN2CCCN(Cc3cccc(C(=O)Nc4ccc(C(C)(C)C)cc4)c3)CC2)c1
inhibition [1]: 3.43%
inhibition [2]: 2.22%
inhibition [3]: 1.26%

CCCc1cc(N2CCC(N3CCCC3)CC2)nc(Nc2ccc(OC)cc2)n1
inhibition [1]: 1.06%
inhibition [2]: 2.18%
inhibition [3]: 0.63%

N=C(N)Nc1ccc(OCCCCCOc2ccc(NC(=N)N)cc2Br)c(Br)c1
inhibition [1]: 4.63%
inhibition [2]: 1.79%
inhibition [3]: 0.79%

COc1cc(C(=O)NC2CCN(Cc3ccccc3)CC2)ccc1-c1cc2cc(Cl)c(Cl)cc2[nH]1
inhibition [1]: 3.35%
inhibition [2]: 4.32%
inhibition [3]: 2%

O=C(Nc1ccc(CN2CCCCC2)cc1)c1ccc(COc2ccc([N+](=O)[O-])cc2)o1
inhibition [1]: 4.55%
inhibition [2]: 3.4%
inhibition [3]: 0.44%

N#Cc1ccc(CN2CCC(Oc3ccc(NC(=O)c4cccs4)cc3)C2)cc1 (stereo unspecified)
inhibition [1]: 2.68%
inhibition [2]: -0.99%
inhibition [3]: 0.05%

c1ccc(C(c2ccccc2)N2CCC(NCc3ccc(OCCCN4CCCCC4)cc3)CC2)cc1
inhibition [1]: 8.52%
inhibition [2]: 11.3%
inhibition [3]: 10.7%

CCOc1cccc(C2c3c(oc4ccccc4c3=O)C(=O)N2CCN(CC)CC)c1 (stereo unspecified)
inhibition [1]: 4.85%
inhibition [2]: 2.93%
inhibition [3]: 3.34%

O=[N+]([O-])c1ccc(/C=N/O)nc1
inhibition [1]: 88.1%
inhibition [2]: 91.2%
inhibition [3]: 84.6%

CCCCCCN1CCN(Cc2cccc(NC(=O)c3cc4ccccc4s3)c2)CC1
inhibition [1]: 2.76%
inhibition [2]: 2.43%
inhibition [3]: 2.42%

O=C(NCC1Cc2cc(Oc3ccccc3)ccc2O1)c1ccc([N+](=O)[O-])o1 (stereo unspecified)
inhibition [1]: 7.98%
inhibition [2]: 10.4%
inhibition [3]: 3.24%

CCN1CCCC1CN(Cc1ccc(-c2ccc(C(F)(F)F)cc2)cc1)C(=O)Cn1c(CCc2cccc(F)c2F)nc(=O)c2ccccc21 (stereo unspecified)
inhibition [1]: 1.13%
inhibition [2]: 2.82%
inhibition [3]: 1.11%

CN1CCC(N2CCN(Cc3ccc(-c4ccc(-c5nc6cc(F)ccc6[nH]5)s4)cc3)CC2)CC1
inhibition [1]: 2.75%
inhibition [2]: 2.55%
inhibition [3]: -0.25%

CN(C)CCNc1ncnc2c1[nH]c1ccc(Br)cc12
inhibition [1]: 1.62%
inhibition [2]: 4.67%
inhibition [3]: 1.38%

Cc1ccc(-c2nc3ccccc3o2)cc1NCc1cc(Cc2ccccc2)ccc1O
inhibition [1]: -0.71%
inhibition [2]: -0.23%
inhibition [3]: -0.6%

Cc1ccc(Sc2ccc(NC(=O)CN3CCN(C(=O)c4ccco4)CC3)cc2)cc1C
inhibition [1]: 9.84%
inhibition [2]: 9.65%
inhibition [3]: 6.7%

Cn1cncc1C(=O)Nc1cccc(-c2cccc(-c3nc4cc(C(F)(F)F)ccc4[nH]3)c2)c1
inhibition [1]: -1.02%
inhibition [2]: 2.87%
inhibition [3]: -0.89%

O=C(Nc1cccc(-c2nn3ccccc3c2-c2ccnc(Nc3ccc(C(=O)N4CCOCC4)cc3)n2)c1)c1c(F)cccc1F
inhibition [1]: 23.1%
inhibition [2]: 7.72%
inhibition [3]: 2.78%

Cc1nc(-c2ccc(-c3ccc(C(=O)Nc4ccc(C(C)C)c(OCCN(C)C)c4)cc3)c(C)c2)no1
inhibition [1]: 4.64%
inhibition [2]: 2.76%
inhibition [3]: 2.51%

N#Cc1cccc(C(=O)Nc2ccc(-c3ccc(CN4CCCC4)cc3)cc2)c1
inhibition [1]: 7.84%
inhibition [2]: 6.53%
inhibition [3]: 3.78%

CCN(CC)CCN(Cc1ccc(-c2ccc(C(F)(F)F)cc2)cc1)C(=O)Cn1c(CCc2ccc(F)cc2)nc(=O)c2ccccc21
inhibition [1]: 2.98%
inhibition [2]: 2.96%
inhibition [3]: 3.33%

Cn1cc(Br)c(-c2cccc(Nc3ccnc4cc(-c5nccs5)ccc34)c2)n1
inhibition [1]: 3.67%
inhibition [2]: 2.34%
inhibition [3]: 4.06%

Cc1ccc(NC(=O)Nc2ccc(Cn3ncc(N4CCCNCC4)c(Cl)c3=O)cc2)cc1
inhibition [1]: 2.01%
inhibition [2]: 4.54%
inhibition [3]: 1.32%

COc1cc([N+](=O)[O-])ccc1NC(=O)Nc1ccc(OC(F)(F)F)cc1
inhibition [1]: 1.06%
inhibition [2]: 2.37%
inhibition [3]: -2.01%

COc1nc(NCC(C)C)nc(Oc2ccc(=O)n(Cc3ccccc3)n2)n1
inhibition [1]: 1.73%
inhibition [2]: 1.88%
inhibition [3]: 3.48%

COc1ccc(Nc2c3ccc(Cl)cc3nc3ccc(OC)cc23)cc1
inhibition [1]: 2.45%
inhibition [2]: 4.25%
inhibition [3]: 0.01%

Cc1[nH]c(C)c(-c2ccc(-c3ccc(C(F)F)cc3)nc2)c(=O)c1Cl
inhibition [1]: 2.19%
inhibition [2]: 3.08%
inhibition [3]: 2.57%

Oc1ccc(CC2CCCN(c3nc(NCCCOc4ccccc4-c4ccccc4)nc(N4CCNCC4)n3)C2)cc1 (stereo unspecified)
inhibition [1]: -0.74%
inhibition [2]: -1.72%
inhibition [3]: -1.02%
